# Reference: PMC7862700, “An all-to-all approach to the identification of sequence-specific readers for epigenetic DNA modifications on cytosine”
# Legend:
# Assay in all cases: DAPPL (digital affinity profiling via proximity ligation, sequencing); 10 mM Tris-HCl pH 7.5, 50 mM NaCl, 1 mM DTT, 4% glycerol, room temperature, 30 min; GST-TFs on glutathione beads, 16-mer random dsDNA library, 0.1% formaldehyde crosslink after washing; high values mean tight binding
# FEV = biological target: T1, FEV (Homo sapiens, UniProt Q99581 1-238); conditions: protein: recombinant; tags: N-terminal GST; dsDNA, one strand shown
# T1 sequence: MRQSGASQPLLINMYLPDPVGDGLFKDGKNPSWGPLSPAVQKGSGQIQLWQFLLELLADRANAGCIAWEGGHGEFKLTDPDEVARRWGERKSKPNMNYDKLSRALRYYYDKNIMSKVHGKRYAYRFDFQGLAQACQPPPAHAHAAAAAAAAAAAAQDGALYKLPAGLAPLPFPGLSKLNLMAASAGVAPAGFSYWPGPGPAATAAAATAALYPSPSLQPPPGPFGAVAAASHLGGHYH
# Procedure, shortened: (§1)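 The binding signal reported is, for every hexamer, its read frequency for a factor over its read frequency for the tag-only sample. Reads came from pools of yeast-expressed, GST-fused human transcription factors on glutathione beads, barcoded with DNA and mixed with that sample, which were incubated with 200 nmole of a random double-stranded 16-mer DNA library in Tris/NaCl/DTT/glycerol buffer at room temperature for 30 min. After washing, the pools were crosslinked with 0.1% formaldehyde, proximity-ligated with BsaI/T4 ligase for 1 h at 37 °C, PCR-amplified and sequenced on an Illumina NextSeq500.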
# ETV5 = ETV5 (Homo sapiens, UniProt P41161 1-510); conditions: protein: recombinant; tags: N-terminal GST; dsDNA, one strand shown
# Procedure, shortened: as §1
# HSF1 = HSF1 (Homo sapiens, UniProt Q00613 1-529); conditions: protein: recombinant; tags: N-terminal GST; chain copies: 3; dsDNA, one strand shown
# Procedure, shortened: as §1
# SPIC = biological target: T2, SPIC (Homo sapiens, UniProt Q8N5J4 1-248); conditions: protein: recombinant; tags: N-terminal GST; dsDNA, one strand shown
# T2 sequence: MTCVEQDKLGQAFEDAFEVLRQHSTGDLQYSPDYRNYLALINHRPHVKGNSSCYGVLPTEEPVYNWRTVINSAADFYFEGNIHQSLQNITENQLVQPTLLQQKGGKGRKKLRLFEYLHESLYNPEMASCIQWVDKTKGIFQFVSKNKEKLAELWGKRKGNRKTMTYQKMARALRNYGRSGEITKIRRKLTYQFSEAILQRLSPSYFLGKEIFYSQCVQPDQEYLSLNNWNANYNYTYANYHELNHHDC
# Procedure, shortened: as §1
# ELF4 = ELF4 (Homo sapiens, UniProt Q99607 1-663); conditions: protein: recombinant; tags: N-terminal GST; dsDNA, one strand shown
# Procedure, shortened: as §1
# ELK4 = biological target: T3, ELK4 (Homo sapiens, UniProt P28324-2 1-405); conditions: protein: recombinant; tags: N-terminal GST; dsDNA, one strand shown
# T3 sequence: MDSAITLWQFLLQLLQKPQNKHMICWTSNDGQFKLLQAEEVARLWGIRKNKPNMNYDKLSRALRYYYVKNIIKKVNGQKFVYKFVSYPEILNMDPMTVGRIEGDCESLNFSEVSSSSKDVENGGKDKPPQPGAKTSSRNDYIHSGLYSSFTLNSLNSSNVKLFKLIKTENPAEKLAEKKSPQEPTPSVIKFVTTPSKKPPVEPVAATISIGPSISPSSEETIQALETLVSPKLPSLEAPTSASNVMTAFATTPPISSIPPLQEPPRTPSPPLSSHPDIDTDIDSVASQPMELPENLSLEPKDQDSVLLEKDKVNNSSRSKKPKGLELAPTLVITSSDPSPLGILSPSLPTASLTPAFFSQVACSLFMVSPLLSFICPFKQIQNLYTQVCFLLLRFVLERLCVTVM
# Procedure, shortened: as §1
# ETV2 = biological target: T4, ETV2 (Homo sapiens, UniProt O00321 1-342); conditions: protein: recombinant; tags: N-terminal GST; dsDNA, one strand shown
# T4 sequence: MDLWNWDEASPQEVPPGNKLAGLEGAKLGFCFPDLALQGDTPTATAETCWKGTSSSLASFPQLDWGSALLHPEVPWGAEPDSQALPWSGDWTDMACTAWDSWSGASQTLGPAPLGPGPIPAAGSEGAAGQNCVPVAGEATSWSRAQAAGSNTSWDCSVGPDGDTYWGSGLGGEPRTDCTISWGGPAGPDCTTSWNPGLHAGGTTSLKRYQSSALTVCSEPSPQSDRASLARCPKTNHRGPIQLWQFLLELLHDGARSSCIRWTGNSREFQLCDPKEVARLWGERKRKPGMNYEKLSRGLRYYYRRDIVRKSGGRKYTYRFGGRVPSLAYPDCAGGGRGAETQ
# Procedure, shortened: as §1
# ELF3 = biological target: T5, ELF3 (Homo sapiens, UniProt P78545 1-371); conditions: protein: recombinant; tags: N-terminal GST; dsDNA, one strand shown
# T5 sequence: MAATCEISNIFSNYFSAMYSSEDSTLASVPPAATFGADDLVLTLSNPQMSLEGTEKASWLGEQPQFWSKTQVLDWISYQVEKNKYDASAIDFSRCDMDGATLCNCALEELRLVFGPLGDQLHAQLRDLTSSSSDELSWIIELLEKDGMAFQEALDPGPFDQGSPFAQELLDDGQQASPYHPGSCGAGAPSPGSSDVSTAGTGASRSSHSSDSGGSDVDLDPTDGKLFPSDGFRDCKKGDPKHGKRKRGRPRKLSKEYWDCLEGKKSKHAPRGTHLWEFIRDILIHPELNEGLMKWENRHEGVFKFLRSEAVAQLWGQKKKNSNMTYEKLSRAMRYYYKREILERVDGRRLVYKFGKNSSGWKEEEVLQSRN
# Procedure, shortened: as §1
# CRX = CRX (Homo sapiens, UniProt O43186 1-299); conditions: protein: recombinant; tags: N-terminal GST; dsDNA, one strand shown
# Procedure, shortened: as §1
# ETV1 = ETV1 (Homo sapiens, UniProt P50549 1-477); conditions: protein: recombinant; tags: N-terminal GST; dsDNA, one strand shown
# Procedure, shortened: as §1
# ERF = biological target: T6, ERF (Homo sapiens, UniProt P50548 1-548); conditions: protein: recombinant; tags: N-terminal GST; dsDNA, one strand shown
# T6 sequence: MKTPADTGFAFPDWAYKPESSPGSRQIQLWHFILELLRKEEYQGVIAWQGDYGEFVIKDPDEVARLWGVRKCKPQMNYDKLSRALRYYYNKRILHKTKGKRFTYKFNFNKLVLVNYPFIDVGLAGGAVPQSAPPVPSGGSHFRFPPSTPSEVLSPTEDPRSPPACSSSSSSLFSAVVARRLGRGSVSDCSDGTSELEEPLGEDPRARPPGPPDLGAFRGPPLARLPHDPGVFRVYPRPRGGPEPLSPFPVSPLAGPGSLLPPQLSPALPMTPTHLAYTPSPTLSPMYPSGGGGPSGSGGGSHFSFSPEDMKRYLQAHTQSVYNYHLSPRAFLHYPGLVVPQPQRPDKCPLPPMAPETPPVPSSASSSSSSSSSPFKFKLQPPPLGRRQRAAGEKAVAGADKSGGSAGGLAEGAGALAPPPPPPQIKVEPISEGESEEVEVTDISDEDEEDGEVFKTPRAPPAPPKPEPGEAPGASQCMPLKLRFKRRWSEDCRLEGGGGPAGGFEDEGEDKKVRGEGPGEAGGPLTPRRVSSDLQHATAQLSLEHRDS
# Procedure, shortened: as §1
# ETV3L = biological target: T7, ETV3L (Homo sapiens, UniProt Q6ZN32 1-361); conditions: protein: recombinant; tags: N-terminal GST; dsDNA, one strand shown
# T7 sequence: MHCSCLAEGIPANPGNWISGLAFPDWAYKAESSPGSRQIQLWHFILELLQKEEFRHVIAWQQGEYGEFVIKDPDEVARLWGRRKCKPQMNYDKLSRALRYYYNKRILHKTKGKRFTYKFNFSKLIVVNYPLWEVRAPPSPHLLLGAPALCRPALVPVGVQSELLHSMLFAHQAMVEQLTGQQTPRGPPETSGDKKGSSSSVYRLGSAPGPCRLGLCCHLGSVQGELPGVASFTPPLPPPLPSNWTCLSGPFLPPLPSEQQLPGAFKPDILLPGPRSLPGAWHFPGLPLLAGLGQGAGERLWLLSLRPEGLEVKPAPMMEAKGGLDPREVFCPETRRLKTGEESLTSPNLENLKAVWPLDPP
# Procedure, shortened: as §1
# ETS2 = biological target: T8, ETS2 (Homo sapiens, UniProt P15036 1-469); conditions: protein: recombinant; tags: N-terminal GST; dsDNA, one strand shown
# T8 sequence: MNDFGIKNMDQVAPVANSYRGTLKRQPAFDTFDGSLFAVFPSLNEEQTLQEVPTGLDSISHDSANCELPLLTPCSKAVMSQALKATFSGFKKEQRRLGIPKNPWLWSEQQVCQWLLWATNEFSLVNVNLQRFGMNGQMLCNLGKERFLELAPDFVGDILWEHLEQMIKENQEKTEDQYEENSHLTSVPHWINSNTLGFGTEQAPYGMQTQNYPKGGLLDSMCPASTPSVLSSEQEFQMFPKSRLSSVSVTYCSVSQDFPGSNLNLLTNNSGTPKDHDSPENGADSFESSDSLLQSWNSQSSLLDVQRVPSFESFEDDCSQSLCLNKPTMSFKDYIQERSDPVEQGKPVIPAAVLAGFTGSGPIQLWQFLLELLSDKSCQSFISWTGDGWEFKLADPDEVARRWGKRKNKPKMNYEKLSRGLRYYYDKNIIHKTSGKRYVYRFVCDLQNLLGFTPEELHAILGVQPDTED
# Procedure, shortened: as §1
# SPDEF = biological target: T9, SPDEF (Homo sapiens, UniProt O95238 1-335); conditions: protein: recombinant; tags: N-terminal GST; dsDNA, one strand shown
# T9 sequence: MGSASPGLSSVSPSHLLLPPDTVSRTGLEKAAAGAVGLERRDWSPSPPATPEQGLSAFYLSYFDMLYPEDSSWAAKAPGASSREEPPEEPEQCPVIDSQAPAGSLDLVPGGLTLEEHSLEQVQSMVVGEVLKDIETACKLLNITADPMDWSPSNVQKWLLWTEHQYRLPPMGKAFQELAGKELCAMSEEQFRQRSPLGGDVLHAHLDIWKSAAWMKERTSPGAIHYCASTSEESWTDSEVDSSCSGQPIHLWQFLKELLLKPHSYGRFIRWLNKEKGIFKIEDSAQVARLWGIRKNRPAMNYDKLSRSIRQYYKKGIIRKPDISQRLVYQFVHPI
# Procedure, shortened: as §1
# ETV7 = biological target: T10, ETV7 (Homo sapiens, UniProt Q9Y603 1-341); conditions: protein: recombinant; tags: N-terminal GST; dsDNA, one strand shown
# T10 sequence: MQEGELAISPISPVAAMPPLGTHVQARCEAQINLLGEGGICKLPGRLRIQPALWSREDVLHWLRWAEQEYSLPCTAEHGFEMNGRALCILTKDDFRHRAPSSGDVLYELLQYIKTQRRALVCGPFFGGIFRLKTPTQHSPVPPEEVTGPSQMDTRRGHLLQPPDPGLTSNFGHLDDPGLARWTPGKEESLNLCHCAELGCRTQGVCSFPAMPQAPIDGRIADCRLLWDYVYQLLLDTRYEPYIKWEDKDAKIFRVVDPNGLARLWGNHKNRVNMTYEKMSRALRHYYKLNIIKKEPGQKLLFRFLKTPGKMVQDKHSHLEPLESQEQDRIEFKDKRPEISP
# Procedure, shortened: as §1
# ELF5 = biological target: T11, ELF5 (Homo sapiens, UniProt Q9UKW6-2 1-255); conditions: protein: recombinant; tags: N-terminal GST; dsDNA, one strand shown
# T11 sequence: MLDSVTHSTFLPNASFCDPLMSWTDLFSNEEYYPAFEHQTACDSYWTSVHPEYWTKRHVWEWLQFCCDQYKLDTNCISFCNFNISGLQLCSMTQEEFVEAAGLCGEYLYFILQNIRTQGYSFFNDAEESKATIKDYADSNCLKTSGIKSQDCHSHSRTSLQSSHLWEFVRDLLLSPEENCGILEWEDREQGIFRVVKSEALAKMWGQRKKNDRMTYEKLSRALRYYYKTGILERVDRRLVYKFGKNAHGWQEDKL
# Procedure, shortened: as §1
# ETV3 = biological target: T12, ETV3 (Homo sapiens, UniProt P41162-2 1-143); conditions: protein: recombinant; tags: N-terminal GST; dsDNA, one strand shown
# T12 sequence: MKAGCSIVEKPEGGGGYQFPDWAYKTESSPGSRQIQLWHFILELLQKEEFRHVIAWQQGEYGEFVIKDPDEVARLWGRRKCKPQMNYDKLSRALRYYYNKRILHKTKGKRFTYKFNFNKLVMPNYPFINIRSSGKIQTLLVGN
# Procedure, shortened: as §1
# ETV6 = ETV6 (Homo sapiens, UniProt P41212 1-452); conditions: protein: recombinant; tags: N-terminal GST; dsDNA, one strand shown
# Procedure, shortened: as §1
# ELF4, sequence (Q99607 whole entry): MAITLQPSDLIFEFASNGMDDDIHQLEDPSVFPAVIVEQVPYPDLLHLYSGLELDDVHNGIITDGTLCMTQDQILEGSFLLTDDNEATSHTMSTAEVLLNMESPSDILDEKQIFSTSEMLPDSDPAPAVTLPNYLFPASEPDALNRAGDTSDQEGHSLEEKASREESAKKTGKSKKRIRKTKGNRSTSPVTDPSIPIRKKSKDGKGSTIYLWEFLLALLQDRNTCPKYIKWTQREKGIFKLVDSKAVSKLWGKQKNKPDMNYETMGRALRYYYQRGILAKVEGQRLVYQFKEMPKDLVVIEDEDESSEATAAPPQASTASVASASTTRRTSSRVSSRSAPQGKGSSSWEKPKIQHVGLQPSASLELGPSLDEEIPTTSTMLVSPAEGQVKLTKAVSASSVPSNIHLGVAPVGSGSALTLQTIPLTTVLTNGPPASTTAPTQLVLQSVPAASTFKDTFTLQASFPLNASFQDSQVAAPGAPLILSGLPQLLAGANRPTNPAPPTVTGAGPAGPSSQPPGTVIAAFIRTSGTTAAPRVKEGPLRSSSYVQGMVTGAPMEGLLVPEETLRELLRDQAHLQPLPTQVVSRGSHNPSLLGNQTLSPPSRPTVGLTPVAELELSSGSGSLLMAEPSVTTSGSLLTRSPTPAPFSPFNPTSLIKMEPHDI
# CRX, sequence (O43186 whole entry): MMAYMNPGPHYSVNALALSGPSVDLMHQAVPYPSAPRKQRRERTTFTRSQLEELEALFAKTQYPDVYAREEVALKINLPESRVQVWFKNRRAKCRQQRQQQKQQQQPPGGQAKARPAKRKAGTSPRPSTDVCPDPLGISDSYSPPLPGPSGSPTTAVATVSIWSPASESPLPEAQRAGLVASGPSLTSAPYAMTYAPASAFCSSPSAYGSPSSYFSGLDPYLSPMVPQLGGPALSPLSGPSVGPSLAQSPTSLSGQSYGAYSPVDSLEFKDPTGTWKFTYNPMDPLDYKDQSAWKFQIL
# ETV1, sequence (P50549 whole entry): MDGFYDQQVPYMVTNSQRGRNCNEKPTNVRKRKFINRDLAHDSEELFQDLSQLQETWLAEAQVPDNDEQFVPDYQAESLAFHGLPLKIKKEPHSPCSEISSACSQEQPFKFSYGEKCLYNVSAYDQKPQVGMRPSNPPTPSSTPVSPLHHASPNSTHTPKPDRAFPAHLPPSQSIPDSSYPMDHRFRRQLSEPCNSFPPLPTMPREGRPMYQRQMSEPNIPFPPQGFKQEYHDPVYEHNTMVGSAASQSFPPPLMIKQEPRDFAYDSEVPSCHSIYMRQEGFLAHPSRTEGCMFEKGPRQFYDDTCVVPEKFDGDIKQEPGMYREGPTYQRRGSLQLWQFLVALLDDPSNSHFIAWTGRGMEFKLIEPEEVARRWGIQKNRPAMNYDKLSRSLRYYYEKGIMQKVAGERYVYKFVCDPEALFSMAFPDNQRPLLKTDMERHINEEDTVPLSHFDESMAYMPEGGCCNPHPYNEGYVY
# ETV5, sequence (P41161 whole entry): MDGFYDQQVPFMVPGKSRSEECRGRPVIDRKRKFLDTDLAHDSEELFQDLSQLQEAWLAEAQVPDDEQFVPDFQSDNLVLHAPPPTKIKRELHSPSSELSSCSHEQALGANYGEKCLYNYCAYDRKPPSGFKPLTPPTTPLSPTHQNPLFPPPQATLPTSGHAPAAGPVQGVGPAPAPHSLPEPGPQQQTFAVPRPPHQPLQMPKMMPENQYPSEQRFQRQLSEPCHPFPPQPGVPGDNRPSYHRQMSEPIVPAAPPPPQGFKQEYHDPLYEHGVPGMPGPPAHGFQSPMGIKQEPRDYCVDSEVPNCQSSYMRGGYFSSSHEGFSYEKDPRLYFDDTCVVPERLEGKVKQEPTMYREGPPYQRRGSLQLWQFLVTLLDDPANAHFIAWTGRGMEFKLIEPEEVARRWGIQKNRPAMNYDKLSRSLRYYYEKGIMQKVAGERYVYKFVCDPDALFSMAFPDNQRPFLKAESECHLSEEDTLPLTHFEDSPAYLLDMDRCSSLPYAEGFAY
# ETV6, sequence (P41212 whole entry): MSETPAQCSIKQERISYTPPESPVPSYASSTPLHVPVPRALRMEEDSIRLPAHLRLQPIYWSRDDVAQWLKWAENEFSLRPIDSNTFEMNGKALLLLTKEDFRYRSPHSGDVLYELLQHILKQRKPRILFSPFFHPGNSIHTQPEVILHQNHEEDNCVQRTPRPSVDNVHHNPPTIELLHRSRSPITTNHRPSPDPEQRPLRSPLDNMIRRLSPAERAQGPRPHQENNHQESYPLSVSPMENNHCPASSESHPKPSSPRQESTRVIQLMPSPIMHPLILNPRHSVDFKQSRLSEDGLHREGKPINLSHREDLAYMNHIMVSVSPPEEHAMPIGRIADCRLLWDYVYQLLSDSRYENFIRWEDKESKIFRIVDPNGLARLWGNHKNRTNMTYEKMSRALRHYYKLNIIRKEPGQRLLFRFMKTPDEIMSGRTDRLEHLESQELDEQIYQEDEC
# HSF1, sequence (Q00613 whole entry): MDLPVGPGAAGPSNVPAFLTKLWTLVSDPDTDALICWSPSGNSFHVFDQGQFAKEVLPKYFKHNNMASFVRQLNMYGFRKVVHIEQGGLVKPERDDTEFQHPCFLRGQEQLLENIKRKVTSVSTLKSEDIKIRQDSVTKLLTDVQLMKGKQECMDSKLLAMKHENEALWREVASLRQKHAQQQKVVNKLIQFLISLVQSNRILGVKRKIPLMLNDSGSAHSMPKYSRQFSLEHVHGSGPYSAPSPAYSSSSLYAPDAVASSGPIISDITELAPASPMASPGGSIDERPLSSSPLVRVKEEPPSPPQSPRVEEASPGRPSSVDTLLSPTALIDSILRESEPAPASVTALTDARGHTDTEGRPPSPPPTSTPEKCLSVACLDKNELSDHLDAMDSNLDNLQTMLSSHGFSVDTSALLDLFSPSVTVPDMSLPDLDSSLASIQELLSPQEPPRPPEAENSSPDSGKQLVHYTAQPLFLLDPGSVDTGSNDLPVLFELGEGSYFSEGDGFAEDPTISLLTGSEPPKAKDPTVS
sequence,measurement,setting,value
ACCGAC,binding signal,FEV,"1.36 fold enrichment (6-mer frequency, TF over GST control)"
same,binding signal,ETV5,"1.31 fold enrichment (6-mer frequency, TF over GST control)"
same,binding signal,HSF1,"1.05 fold enrichment (6-mer frequency, TF over GST control)"
same,binding signal,SPIC,"1.37 fold enrichment (6-mer frequency, TF over GST control)"
same,binding signal,ELF4,"1.31 fold enrichment (6-mer frequency, TF over GST control)"
same,binding signal,ELK4,"1.24 fold enrichment (6-mer frequency, TF over GST control)"
same,binding signal,ETV2,"1.36 fold enrichment (6-mer frequency, TF over GST control)"
same,binding signal,ELF3,"1.17 fold enrichment (6-mer frequency, TF over GST control)"
same,binding signal,CRX,"1.05 fold enrichment (6-mer frequency, TF over GST control)"
same,binding signal,ETV1,"1.37 fold enrichment (6-mer frequency, TF over GST control)"
same,binding signal,ERF,"1.29 fold enrichment (6-mer frequency, TF over GST control)"
same,binding signal,ETV3L,"1.44 fold enrichment (6-mer frequency, TF over GST control)"
same,binding signal,ETS2,"1.38 fold enrichment (6-mer frequency, TF over GST control)"
same,binding signal,SPDEF,"1.37 fold enrichment (6-mer frequency, TF over GST control)"
same,binding signal,ETV7,"1.25 fold enrichment (6-mer frequency, TF over GST control)"
same,binding signal,ELF5,"1.25 fold enrichment (6-mer frequency, TF over GST control)"
same,binding signal,ETV3,"1.27 fold enrichment (6-mer frequency, TF over GST control)"
same,binding signal,ETV6,"1.41 fold enrichment (6-mer frequency, TF over GST control)"
